Screening results deposited in PubChem by National Center for Advancing Translational Sciences (NCATS).
Marburg entry inh: qHTS for inhibitors of binding or entry into cells for Marburg Virus; Marburg virus pseudotyped entry inhibition, cell reporter; Potency, µM (highest dose often 37.8 µM), for the others: at the top dose activity change, negative = inhibition, usual class: inhibitors; 1.8% of 300,000 active; calls by dose curve; tested in HEK293 cells
RE007 growth inh: qHTS Assay for Inhibitors of the HIV-1 protein Vpr. S. pombe RE007 Vpr strain, BacTiter-Glo ATP luminescence, 24 h. Potency, µM (titrated, usually from 92.2 µM), for inactives: at the highest dose activity change, negative = less growth, hits mostly inhibitors. 0.21% of 360,000 active. AID 651644, 2012; active = well fitted falling curve with a large enough effect; inconclusive = small, poorly fitted or top-dose-only effect; inactive = no such curve, though single readings can be large or run the other way; note: nearly all actives have a fitted effect of over 50% in size
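Fission yeast RE007 carrying one integrated HIV-1 vpr copy, seeded at OD 0.01 in PMG+AL medium with 23 nL pinned compound. Grown 24 h at 30 degrees; viability read by BacTiter-Glo luminescence after 5 min.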
LASV entry inh: qHTS for Inhibitors of binding or entry into cells for Lassa Virus; Lassa virus pseudotype entry inhibition, cell reporter; Potency, µM (titrated, usually from 37.9 µM), without a hit: at the top dose activity change, negative = inhibition, most hits filed as inhibitors; 1.2% of 300,000 active; calls by dose curve; tested in HEK293 cells; note: nearly all actives have a fitted effect of over 50% in size
FMDV inh: High Throughput Screening for Foot and Mouth Disease Virus Antivirals | 1.2% of 410,000 active | AID 1159524, 2015 | FMDV antiviral cell-based qHTS | Potency, µM (titrated, usually from 57.9 µM), without a hit: top-dose activity change, negative = inhibition, hits mostly inhibitors; calls by dose curve; tested in HEK293T cells; note: read-out not given here; nearly all actives have a fitted effect of over 45% in size
Sm TGR block: qHTS Assay for the Inhibitors of Schistosoma Mansoni Peroxiredoxins; Schistosoma mansoni thioredoxin glutathione reductase (TGR), Q962Y6; purified TGR, DTNB reduction, TNB absorbance 405 nm; Potency, µM (highest dose often 114 µM), for the others: top-dose activity change, negative = inhibition, hits mostly inhibitors; 3% of 360,000 active; AID 485364, 2010; note: nearly all actives have a fitted effect of over 60% in size
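First, TGR (20 nM dispensed) and NADPH were mixed with compound. Second, a 15 min room-temperature incubation followed. Third, further NADPH and then DTNB were added to start the reaction. Finally, TNB absorbance was monitored kinetically.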
HCV inh: qHTS Assay for Inhibitors of Hepatitis C Virus (HCV) | AID 651820, 2012 | 3.4% of 340,000 active | Potency, µM (titrated, usually from 41.8 µM), inactives show top-dose activity change, negative = inhibition, most hits filed as inhibitors | Huh7.5.1 HCVcc-Cre infection, luciferase reporter, 44 h
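Compounds are dispensed onto cells plated 4 h earlier at 1,000 per well, with HCVcc-Cre virus (about 0.5 moi) added next. Following 44 h of culture, luminescent signal is measured for 15 sec after 15 min with substrate at room temperature.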
An asterisk follows results filed as active; ? = inconclusive; · = no result shown; [ ] = another dose, or the depositor's remark. Most compounds without a hit are left out; they make up all but 7.2% or so of the library. Unless noted, calls come from the whole dose curve; as a rule, active = well fitted curve in the direction sought with a large enough effect; inconclusive = small, poorly fitted or top-dose-only effect, or another doubt; inactive = no such curve, though single readings can be large; an effect the other way counts as inactive or inconclusive. % is set by controls: 0 for no effect and ±100 for the full control effect; potency is the fitted concentration of half-maximal effect.

SMILES | Marburg entry inh | RE007 growth inh | LASV entry inh | FMDV inh | Sm TGR block | HCV inh
COc1ccc(CNc2ncnc3ccc(-c4c(C)noc4C)cc23)c(OC)c1 | · | · | · | 24.1% | · | ·
Cc1[nH]n2c(=O)cc(-c3ccc(Cl)cc3)nc2c1-c1ccccc1 | 11.2µM* | · | 2.51µM* | ? | -8.3% | ·
CCOc1ccc(N2C(=O)NC(=O)/C(=C/c3cnc(SC)nc3)C2=O)cc1 | -4.2%[46.1 µM] | -13.7% | 19.9%[46.1 µM] | -21.0% | 8.91µM* | 3.8%
COc1cc(C(=O)NCc2cc(C)nc3ccccc23)cc(OC)c1OC | -17.7% | -13.4% | 0.0% | ? | 3.9% | -4.3%
CCC(=O)N1c2ccc(S(=O)(=O)CCC(=O)N3CCN(c4ccc(F)cc4)CC3)cc2CC1C (centres undefined) | 4.9%[46.1 µM] | · | -23.2%[46.1 µM] | ? | 5.62µM* | ·
COc1cc(NS(=O)(=O)c2ccc(NC(=S)NC(=O)/C=C/c3ccco3)cc2)ncn1 | -15.2% | 6.2% | 0.8% | 39.0% | 39.8µM* | -34.8%
O=C(CCN1CCC(c2ccccc2)C1)c1ccccc1 (centres undefined) | -18.8% | -14.6% | -24.5% | 15.3% | 0.0% | 3.8%
CCn1c(C)c(C)c2cc(C(=O)NCCCN3CCCCCC3)ccc21 | ? | -10.9% | ? | -15.8% | -23.3% | ?
CCCn1c2ccccc2c2cnn(CC(=O)Nc3cc(C)c(Cl)cc3OC)c(=O)c21 | · | · | 1.8%[46.1 µM] | 6.6% | -12.5% | ·
Cc1c(Cl)cccc1NC(=S)NCCc1ccc(Cl)cc1 | ? | -13.7% | ? | 25.6% | -30.4% | 10µM*
COc1ccccc1CCNC(=O)c1cc(C2CC2)nc2c1cnn2C(C)C | ? | -13.9% | ? | -27.5% | -2.7% | 8.91µM*
CCCS(=O)(=O)c1c(S(=O)(=O)CCC)c2cc(C(C)(C)C)ccn2c1C(=O)c1ccc(C)cc1 | -4.1%[46.1 µM] | · | -16.5%[46.1 µM] | -13.5% | -8.5% | ·
O=C(Cc1csc(N2CCOCC2)n1)N/N=C/c1ccc(Cl)cc1Cl | ? | 18.3% | ? | ? | -8.7% | 11.2µM*
Cc1cn([C@H]2C[C@H](O)[C@@H](CNS(=O)(=O)c3ccc(NS(=O)(=O)N(C)C)cc3)O2)c(=O)[nH]c1=O | · | 2.5% | · | -7.6% | · | ·
O=C(O)c1sccc1SCc1ccc(Cl)c(Cl)c1 | 27.7% | 12.7% | 2.4% | 17.7% | -15.3% | 6.2%
CCN(CC)c1ccc(NC(=O)c2cnccn2)cc1S(=O)(=O)Nc1ccc(OC)cc1 | ? | · | ? | 62.4% | -1.6% | 8.91µM*
CCS(=O)(=O)c1oc(-c2ccc(F)cc2)nc1S(=O)(=O)c1ccccc1 | ? | · | ? | 17.8µM* | 0.708µM* | ·
COc1ccc(OC)c(-n2cnc3cc(C(=O)NC4CCCCCC4)ccc32)c1 | · | · | 16.2%[46.1 µM] | 31.0% | 3.9% | ·
Cc1ccc(N2C(=O)c3n[nH]c(C)c3C2c2ccc(Cl)cc2)cc1 (centres undefined) | ? | · | -13.0%[46.1 µM] | 34.8% | 1.9% | ·
Cc1ccc(C(=O)Nc2nccc(-c3cccs3)n2)cc1 | 18.7% | -5.6% | -1.2% | 26.1% | -25.4% | 1.2%
COc1cc2c(c(OC)c1)C(c1cc(OC)c(OC)c(OC)c1)CC(=O)N2 (centres undefined) | ? | · | -0.8%[46.1 µM] | 54.0% | -0.1% | ·
CC(C)(C)n1nnnc1C(c1cccc(C#N)c1)N1CCC(Cc2ccccc2)CC1 (centres undefined) | ? | -15.2% | ? | 15.5% | -0.5% | ?
CN(C)c1ccc(C(CNS(=O)(=O)c2ccccc2)N2CCc3ccccc32)cc1 (centres undefined) | · | · | 9.5%[46.1 µM] | 0.7% | -1.6% | ·
O=[N+]([O-])c1cccnc1S(=O)(=O)c1ccccc1 | ? | 7.3% | ? | 22.4µM* | 0.316µM* | ?
CC(C)OC(=O)c1cc(NC(=O)c2nn(C)cc2Br)cc(C(=O)OC(C)C)c1 | ? | 22.4% | 5.17µM* | 0.0% | -3.5% | ?
SMILES | Marburg entry inh | RE007 growth inh | LASV entry inh | FMDV inh | Sm TGR block | HCV inh
O=c1c2c3c(sc2nc2n1CCCC2)CCCC3 | ? | 28.2µM* | 3.9% | 22.5% | 1.8% | -14.5%
Cc1occc1C(=O)NCCCCc1ccccc1 | ? | ? | 16.4% | 13.3% | 20µM* | -5.7%
COc1cc(NC(=O)C2CCCN(S(=O)(=O)c3ccc4c(c3)oc(=O)n4C)C2)c(C(=O)O)cc1OC (centres undefined) | -3.5%[46.1 µM] | · | 19.4%[46.1 µM] | 0.0% | -1.6% | ·
Cc1cc(C(=O)Nc2cccc(-c3nc(CNC(=O)c4sc(C)nc4C)c(C)o3)c2)c(C)o1 | · | · | · | -1.2% | · | ·
CCOC(=O)c1c(S(=O)(=O)NCC(=O)Nc2ccc(C)c(Cl)c2)c(C)n(C)c1C | · | · | 0.6%[46.1 µM] | 24.1% | 2.6% | ·
CCc1ccc(C2c3[nH]c4ccccc4c3CCN2C(=O)CN2CCN(CC)CC2)cc1 (centres undefined) | 12.6µM* | 1.6% | ? | -20.9% | 10.6% | ?
COc1cc(C(c2c(O)nc(SC)[nH]c2=O)c2c(O)nc(SC)[nH]c2=O)cc(OC)c1OC | · | 38.2% | · | -5.6% | 1.78µM* | 12.5%
CC1CCCCC1OCCNC(=O)c1ccco1 (centres undefined) | 12.6%[46.1 µM] | · | · | · | · | ·
O=C(Nc1nc(-c2cccs2)cs1)c1cccc(S(=O)(=O)N2CCCCC2)c1 | ? | -13.0% | -5.2% | -8.9% | 2.4% | 11.2µM*
S=c1[nH]nc(-c2n[nH]c3c2CCC3)n1/N=C/C=C/c1ccco1 | · | -10.1% | · | -20.7% | 11.2µM* | 13.0%
N/C(=N\OC(=O)c1ccc([N+](=O)[O-])cc1Cl)c1ccccn1 | ? | -0.9% | ? | 15.8µM* | ? | ?
COC(=O)c1ccc(CN2CCOc3ccc(CN4CCC(O)(c5cccnc5)CC4)cc3C2)cc1 | · | · | · | 17.8µM* | · | ·
CCOc1ccc(S(=O)(=O)N2CCC(N3CCN(Cc4ccc(F)cc4)C(=O)C3=O)CC2)cc1 | · | · | -6.2%[46.1 µM] | -5.0% | 7.7% | ·
O=[S+]1([O-])C[C@@H](N2CCN(CCO)CC2)[C@@H](COCc2ccccc2)N1 | · | · | 11.6%[46.1 µM] | · | · | ·
CC1(C)CC(N2CCOCC2)=CC(=[N+]2CCOCC2)C1 | ? | -4.4% | -6.3% | -9.0% | 44.7µM* | 9.3%
Cc1cc(C(=O)CSc2nc3ccccc3[nH]2)c(C)n1Cc1ccco1 | ? | 2.5% | 3.98µM* | -71.9% | -2.9% | ?
O=C(NCCS(=O)(=O)N1CCN(c2ccccc2)CC1)C(c1ccccc1)c1ccccc1 | · | · | ? | -17.7% | 0.6% | ·
CCOc1ccc(S(=O)(=O)NCCc2sc(-c3ccc(C)cc3)nc2C)cc1 | · | · | -27.6%[46.1 µM] | 18.3% | 8.5% | ·
Cc1cc(SCC(=O)c2ccc(O)c(O)c2)nc2ccccc12 | ? | 5.2% | -4.2% | -19.1% | 2.82µM* | ?
COc1cccc(OC)c1C(=O)Oc1ccc2c(c1)O/C(=C\c1ccncc1)C2=O | 7.08µM* | -8.1% | 5.2% | ? | -9.2% | 7.5%
CCCCC(=O)Nc1nc(C)c(-c2csc(Nc3cc(Cl)ccc3OC)n2)s1 | · | -4.5% | · | -14.4% | 5.1% | -28.3%
S=C(Nc1ccc(Cl)cc1)NC1CCCCC1 | -28.8%[46.1 µM] | 11.7% | ? | 69.9% | -3.6% | -10.5%
